# Laboratory results reported in publication PMC8384837, “Expanding the binding specificity for RNA recognition by a PUF domain”.
# Experiments:
# Assay in all cases: yeast three-hybrid, YBZ-1, SC-Leu-His + 0.5 mM 3-AT, 4 days
# Conditions in all cases: tags: N-Gal4 AD-HA kept; label: inside an RPR1-promoter hybrid RNA with tandem MS2 sites; ssRNA
# PUM1 PUF domain R3-QRR = PUM1 PUF domain R3-QRR (Homo sapiens, UniProt Q14671 828-1176, C935Q;Q939R)
# In short: (§1)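 Matching RNA elements and Pumilio-1 PUF domain libraries, randomized at the three base-contacting residues of every repeat, were co-expressed from a centromeric plasmid in strain YBZ-1 (LexA–MS2 coat fusion, HIS3 reporter). The repeat regions were PCR-amplified and Illumina-sequenced from cells grown four days on SC-Leu (input) or SC-Leu-His + 0.5 mM 3-AT (selection). The interaction score is the log change in variant frequency from input to selection. It is computed in log2, with a pseudocount of 1 for absent variants.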
# PUM1 PUF domain R5-GYV = PUM1 PUF domain R5-GYV (Homo sapiens, UniProt Q14671 828-1176, C1007G;R1008Y;Q1011V)
# In short: as §1
# PUM1 PUF domain R5-MKR = PUM1 PUF domain R5-MKR (Homo sapiens, UniProt Q14671 828-1176, C1007M;R1008K;Q1011R)
# In short: as §1
# PUM1 PUF domain R5-PWL = PUM1 PUF domain R5-PWL (Homo sapiens, UniProt Q14671 828-1176, C1007P;R1008W;Q1011L)
# In short: as §1
# PUM1 PUF domain R4-ALG = PUM1 PUF domain R4-ALG (Homo sapiens, UniProt Q14671 828-1176, N971A;H972L;Q975G)
# In short: as §1
# PUM1 PUF domain R5-VRV = PUM1 PUF domain R5-VRV (Homo sapiens, UniProt Q14671 828-1176, C1007V;Q1011V)
# In short: as §1
# PUM1 PUF domain R6-DWQ = molecular target: T1, PUM1 PUF domain R6-DWQ (Homo sapiens, UniProt Q14671 828-1176, N1043D;Y1044W)
# T1 sequence: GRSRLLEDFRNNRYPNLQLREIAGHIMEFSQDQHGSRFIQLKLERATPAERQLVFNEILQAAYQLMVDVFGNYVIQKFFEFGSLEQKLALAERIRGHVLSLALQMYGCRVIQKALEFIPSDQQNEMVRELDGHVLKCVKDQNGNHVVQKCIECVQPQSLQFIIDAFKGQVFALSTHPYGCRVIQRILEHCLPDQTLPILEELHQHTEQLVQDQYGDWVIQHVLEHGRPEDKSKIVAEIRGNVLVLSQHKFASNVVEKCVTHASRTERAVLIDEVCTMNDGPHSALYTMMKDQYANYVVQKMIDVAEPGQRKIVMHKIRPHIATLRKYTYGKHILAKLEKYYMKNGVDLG
# In short: as §1
# PUM1 PUF domain R1-NFR = PUM1 PUF domain R1-NFR (Homo sapiens, UniProt Q14671 828-1176, S863N;R864F;Q867R)
# In short: as §1
# PUM1 PUF domain R5-GQQ = PUM1 PUF domain R5-GQQ (Homo sapiens, UniProt Q14671 828-1176, C1007G;R1008Q)
# In short: as §1
# PUM1 PUF domain R5-EKL = PUM1 PUF domain R5-EKL (Homo sapiens, UniProt Q14671 828-1176, C1007E;R1008K;Q1011L)
# In short: as §1
sequence,measurement,setting,value
GGCUAGAACUAGUGGAUCCCCCGGCGCCCGGCGGCUCGAGCCCGGGUAAGUGUAAGUAGUCUGCAUGCCGCCGGGCGCCAUGCCUGCAGGUCGACUCUAGAAAACAUG,binding signal,PUM1 PUF domain R3-QRR,3.94 log2 enrichment (interaction score)
GGCUAGAACUAGUGGAUCCCCCGGCGCCCGGCGGCUCGAGCCCGGGUAAGUGUGAAUAGUCUGCAUGCCGCCGGGCGCCAUGCCUGCAGGUCGACUCUAGAAAACAUG,binding signal,PUM1 PUF domain R5-GYV,2.9 log2 enrichment (interaction score)
GGCUAGAACUAGUGGAUCCCCCGGCGCCCGGCGGCUCGAGCCCGGGUAAGUGUUAAUAGUCUGCAUGCCGCCGGGCGCCAUGCCUGCAGGUCGACUCUAGAAAACAUG,binding signal,PUM1 PUF domain R5-MKR,1.52 log2 enrichment (interaction score)
same,binding signal,PUM1 PUF domain R5-PWL,3.31 log2 enrichment (interaction score)
GGCUAGAACUAGUGGAUCCCCCGGCGCCCGGCGGCUCGAGCCCGGGUAAGUGUAAAUAGUCUGCAUGCCGCCGGGCGCCAUGCCUGCAGGUCGACUCUAGAAAACAUG,binding signal,PUM1 PUF domain R4-ALG,2.12 log2 enrichment (interaction score)
same,binding signal,PUM1 PUF domain R5-VRV,3.36 log2 enrichment (interaction score)
same,binding signal,PUM1 PUF domain R6-DWQ,2.34 log2 enrichment (interaction score)
GGCUAGAACUAGUGGAUCCCCCGGCGCCCGGCGGCUCGAGCCCGGGUAAGUGUAAAUCGUCUGCAUGCCGCCGGGCGCCAUGCCUGCAGGUCGACUCUAGAAAACAUG,binding signal,PUM1 PUF domain R1-NFR,6.39 log2 enrichment (interaction score)
GGCUAGAACUAGUGGAUCCCCCGGCGCCCGGCGGCUCGAGCCCGGGUAAGUGUCAAUAGUCUGCAUGCCGCCGGGCGCCAUGCCUGCAGGUCGACUCUAGAAAACAUG,binding signal,PUM1 PUF domain R5-MKR,2.84 log2 enrichment (interaction score)
same,binding signal,PUM1 PUF domain R5-GQQ,4.12 log2 enrichment (interaction score)
same,binding signal,PUM1 PUF domain R5-EKL,2.47 log2 enrichment (interaction score)
GGCUAGAACUAGUGGAUCCCCCGGCGCCCGGCGGCUCGAGCCCGGGUAAGUGUAAUUAGUCUGCAUGCCGCCGGGCGCCAUGCCUGCAGGUCGACUCUAGAAAACAUG,binding signal,PUM1 PUF domain R3-QRR,4.3 log2 enrichment (interaction score)
GGCUAGAACUAGUGGAUCCCCCGGCGCCCGGCGGCUCGAGCCCGGGUAAGUGCAAAUAGUCUGCAUGCCGCCGGGCGCCAUGCCUGCAGGUCGACUCUAGAAAACAUG,binding signal,PUM1 PUF domain R6-DWQ,2.44 log2 enrichment (interaction score)
